# Screening data (PubChem)
# Compounds with a hit are over-represented: about 19% of the library has one in this group of screens.
# HT1080 IDH1KD tx: kills HT-1080 cells with IDH1 knockdown | HT-1080 IDH1 knockdown viability, ATP luminescence, 48 h | Potency, µM (highest dose often 46.1 µM), for the others: at the top dose activity, negative = toxicity, usual class: cytotoxic | 2% of 360,000 active | AID 686971;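 further: potency means the concentration at half of the fitted maximal effect; 0% = DMSO wells and -100% = cell-free medium wells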
#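 Assay cells: HT-1080 with IDH1 knockdown, 750 per well, RPMI/5% FBS. Exposure: 48 h at 37 °C following 2 h pre-incubation. Read: CellTiter-Glo luminescence; fitted concentration-response, curve class assigned.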
# HT1080-NT tox: kills 2HG-producing HT-1080-NT fibrosarcoma cells; HT-1080-NT fibrosarcoma viability, CellTiter-Glo ATP luminescence, 48 h; Potency, µM (highest dose often 46.1 µM), inactives show at the top dose activity, negative = less viability, actives largely listed as cytotoxic; 1.6% of 360,000 active; AID 686970;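 further: NT is the 2HG producing partner of a matched IDH1 knockdown line; potency means the concentration at half of the fitted maximal effect; 0% = DMSO-treated cells and -100% = media-only wells without cells; nearly all actives have a fitted effect of over 55% in size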
#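 Toxicity toward the 2HG-producing NT line was scored as %Activity, normalised to DMSO and no-cell wells, from CellTiter-Glo luminescence after 48 hours' treatment.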
# IL1B secr inh: inflammasome signaling inhibition, IL-1 beta readout | THP-1 LPS/ATP IL-1B secretion, AlphaLISA, 16 h; active compounds read low | activity change, % at 57.5 µM | 4.7% of 360,000 active | AID 743279; in the data active means activity change below about -50%; inconclusive means mostly about -30% to -49%
#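 Secreted IL-1B measured by AlphaLISA bead assay after 16 h compound exposure of THP-1 cells; compounds (final up to 57.5 uM) added 1 h before LPS (250 ng/mL) and ATP (1.25 mM) stimulation; lower signal means less secretion.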
# ELG1 DNA repair: blocks ELG1-dependent DNA repair in HEK293T cells; HEK293T ELG1-luciferase reporter, luminescence, 16 h; DNA damage induced by 5-fluorouridine; Potency, µM (doses to about 46.1 µM), for inactives: at the highest dose activity change, negative = inhibition, usual class: inhibitors; 2.3% of 330,000 active; further: potency means the concentration at half of the fitted maximal effect; nearly all actives have a fitted effect of over 55% in size
#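 Quantitative HTS, concentration-response format. 2,000 cells/well co-treated with 5-fluorouridine and compound, 16 hr in 5% CO2 at 37 °C; ONE-Glo luminescence read after 30 min.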
# TDP1 cell CPT: DT40-hTDP1 cell growth loss with CPT | chicken DT40 Tdp1-/-;hTDP1 cells + 20 nM CPT, ATP luminescence, 48 h | 12% of 420,000 active | AID 686979 | Potency, µM (doses to about 46.2 µM), for inactives: at the top dose activity change, negative = growth inhibition, usual class: inhibitors; further: potency means the concentration at half of the fitted maximal effect; nearly all actives have a fitted effect of over 55% in size
#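 Cell growth measured by CellTiter-Glo luminescence after a minimum 48 h, 37 C compound exposure with 20 nM CPT in Tdp1-knockout DT40 cells stably expressing hTDP1, seeded 400/well; qHTS titration format.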
# DT40 TDP1 no CPT: qHTS for Inhibitors of human tyrosyl-DNA phosphodiesterase 1 (TDP1): qHTS in cells in absence of CPT | DT40 Tdp1-/- hTDP1 cells, no CPT, ATP luminescence, 48 h | Potency, µM (doses to about 46.2 µM), for the others: at the top dose activity change, negative = growth inhibition, usual class: inhibitors | 15% of 420,000 active | AID 686978, 2013; further: potency means the concentration at half of the fitted maximal effect; nearly all actives have a fitted effect of over 55% in size
#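 Camptothecin absent (DMSO only). Human TDP1-complemented DT40 knockout cells, 400 cells/well, 37 °C for minimum 48 hr; ATP measured via CellTiter-Glo, 30 min dark incubation, luminescence.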
# ELG1 FLuc counter: luciferase inhibition in cell-free luciferin readout for ELG1 hits. 3% of 350 active. shares compounds with ELG1 DNA repair. cell-free firefly luciferase luminescence counter-screen, ViewLux. Potency, µM (series often up to 46.1 µM), inactives show at the top dose activity change, negative = inhibition, most hits filed as inhibitors; further: potency means the concentration at half of the fitted maximal effect
# ELG1 Luc conf: inhibits ELG1-dependent DNA repair in HEK293T cells, confirmed; 68% of 670 active; AID 624248; Potency, µM (doses to about 46.1 µM), inactives show top-dose activity change, negative = inhibition, hits mostly inhibitors; shares compounds with ELG1 DNA repair; HEK293T ELG1-luciferase levels, luminescence; cells co-treated with 5-fluorouridine; further: potency means the concentration at half of the fitted maximal effect; nearly all actives have a fitted effect of over 55% in size
# Target sequence (Q96QE3 whole entry, looked up): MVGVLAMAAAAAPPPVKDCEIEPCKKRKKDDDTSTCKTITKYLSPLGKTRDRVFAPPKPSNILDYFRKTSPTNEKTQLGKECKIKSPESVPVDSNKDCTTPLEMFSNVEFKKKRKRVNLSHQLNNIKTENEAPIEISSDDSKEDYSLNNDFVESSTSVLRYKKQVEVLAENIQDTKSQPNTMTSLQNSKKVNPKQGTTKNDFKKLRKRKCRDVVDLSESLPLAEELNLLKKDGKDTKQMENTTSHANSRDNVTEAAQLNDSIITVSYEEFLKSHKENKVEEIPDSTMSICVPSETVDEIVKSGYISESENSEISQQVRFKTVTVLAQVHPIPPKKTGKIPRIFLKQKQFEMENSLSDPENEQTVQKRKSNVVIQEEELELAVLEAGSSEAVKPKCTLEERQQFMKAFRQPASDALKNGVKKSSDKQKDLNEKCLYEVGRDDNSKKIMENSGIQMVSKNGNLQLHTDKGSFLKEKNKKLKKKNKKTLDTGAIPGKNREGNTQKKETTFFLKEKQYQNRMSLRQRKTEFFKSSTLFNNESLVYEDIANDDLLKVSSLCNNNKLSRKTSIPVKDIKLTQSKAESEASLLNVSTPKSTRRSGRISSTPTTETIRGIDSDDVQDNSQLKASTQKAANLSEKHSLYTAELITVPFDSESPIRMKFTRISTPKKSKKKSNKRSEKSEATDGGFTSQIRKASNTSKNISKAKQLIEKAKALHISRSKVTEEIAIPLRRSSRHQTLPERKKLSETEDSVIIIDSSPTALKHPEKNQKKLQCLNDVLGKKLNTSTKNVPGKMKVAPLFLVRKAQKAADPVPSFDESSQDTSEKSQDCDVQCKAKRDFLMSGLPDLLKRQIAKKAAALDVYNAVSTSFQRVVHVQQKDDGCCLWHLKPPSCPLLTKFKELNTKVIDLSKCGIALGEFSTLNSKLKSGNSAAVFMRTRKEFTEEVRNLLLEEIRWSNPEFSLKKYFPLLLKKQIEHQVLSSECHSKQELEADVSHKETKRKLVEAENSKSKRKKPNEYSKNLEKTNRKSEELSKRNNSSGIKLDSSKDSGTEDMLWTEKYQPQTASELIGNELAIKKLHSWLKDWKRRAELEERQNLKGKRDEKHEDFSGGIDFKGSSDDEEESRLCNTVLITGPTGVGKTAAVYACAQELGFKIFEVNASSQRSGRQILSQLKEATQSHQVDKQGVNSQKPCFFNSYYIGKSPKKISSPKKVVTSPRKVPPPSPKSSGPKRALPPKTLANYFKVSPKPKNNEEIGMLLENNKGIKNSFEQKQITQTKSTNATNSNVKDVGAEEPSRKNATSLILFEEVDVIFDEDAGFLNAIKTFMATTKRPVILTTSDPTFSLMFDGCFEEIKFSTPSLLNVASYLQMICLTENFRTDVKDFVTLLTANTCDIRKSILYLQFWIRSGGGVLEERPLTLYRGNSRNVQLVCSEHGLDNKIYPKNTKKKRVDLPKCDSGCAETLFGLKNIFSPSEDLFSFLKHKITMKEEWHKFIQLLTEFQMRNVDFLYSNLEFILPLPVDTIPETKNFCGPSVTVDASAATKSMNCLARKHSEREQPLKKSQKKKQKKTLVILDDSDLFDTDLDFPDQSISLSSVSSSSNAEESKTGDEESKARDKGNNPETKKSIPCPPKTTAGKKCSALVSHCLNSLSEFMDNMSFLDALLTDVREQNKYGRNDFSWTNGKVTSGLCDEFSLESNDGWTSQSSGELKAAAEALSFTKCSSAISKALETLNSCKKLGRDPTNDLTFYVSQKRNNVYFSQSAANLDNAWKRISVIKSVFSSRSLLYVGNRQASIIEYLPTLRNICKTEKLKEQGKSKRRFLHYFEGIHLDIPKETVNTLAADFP
# ELG1-Luc MMS: MMS-stimulated human ELG1 repair inhibition, confirmed. HEK293T luciferase-tagged ELG1 level, MMS stimulated. 53% of 670 active. Potency, µM (titrated, usually from 46.1 µM), for inactives: at the top dose activity change, negative = inhibition, hits mostly inhibitors. shares compounds with ELG1 DNA repair; further: potency means the concentration at half of the fitted maximal effect; nearly all actives have a fitted effect of over 60% in size
# ELG1 5FU viab: confirmation of ELG1 repair inhibitors: viability with 5FU; Potency, µM (titrated, usually from 46.1 µM), inactives show at the top dose activity change, negative = viability loss, actives largely listed as cytotoxic; cell viability with 5-FU, ELG1-dependent repair; 670 tested, under 10 active; shares compounds with ELG1 DNA repair;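 further: ELG1-luc HEK293T cells cotreated with 5-fluorouridine at 10 µM final; potency means the concentration at half of the fitted maximal effect; viability measured 16 h after compound addition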
# ELG1 MMS viab: confirmation of ELG1 repair inhibitors: viability with MMS. shares compounds with ELG1 DNA repair. Cell viability with MMS, ELG1-dependent DNA repair. Potency, µM (series often up to 46.1 µM), for the others: top-dose activity change, negative = viability loss, most hits filed as cytotoxic. 33% of 670 active. AID 624251;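 further: ELG1-luc HEK293T cells co-treated with 10 µM MMS; potency means the concentration at half of the fitted maximal effect; viability read 16 h after compound addition; nearly all actives have a fitted effect of over 60% in size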
# ELG1 unstim viab: counter-screen for ELG1 repair inhibitors: unstimulated cell viability; Potency, µM (doses to about 45.9 µM), for inactives: at the top dose activity change, negative = loss of viability, hits mostly cytotoxic; cell viability counter-screen, unstimulated, luminescence; shares compounds with ELG1 DNA repair; 8% of 900 active;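 further: potency means the concentration at half of the fitted maximal effect; compound exposure lasted 16 hours before reading; nearly all actives have a fitted effect of over 55% in size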
# FLuc enzyme: inhibits purified firefly luciferase, counter-screen for ELG1 hits | shares compounds with ELG1 DNA repair | purified firefly luciferase, luminescence counter-screen | Potency, µM (highest dose often 57.5 µM), inactives show top-dose activity, negative = inhibition, usual class: inhibitors | 10% of 350 active | AID 624253; further: potency means the concentration at half of the fitted maximal effect
# The depositor's hits bear a star; ? = inconclusive; . = no result given; [ ] = remark or other dose. Unless noted, the call rests on the fitted dose curve; in most records, active means well fitted curve in the direction sought with a large enough effect; inconclusive means small, poorly fitted or top-dose-only effect, or another doubt; inactive means no such curve, though single readings can be large; an effect the other way counts as inactive or inconclusive. Unless noted, on the % scale 0 is the no-effect control and ±100 the full control effect.
SMILES,HT1080 IDH1KD tx,HT1080-NT tox,IL1B secr inh,ELG1 DNA repair,TDP1 cell CPT,DT40 TDP1 no CPT,ELG1 Luc conf,ELG1-Luc MMS,ELG1 5FU viab,ELG1 MMS viab,ELG1 unstim viab,others
COc1ccc(C2=CC(c3sccc3C)n3nnnc3N2)cc1 (stereo not drawn),-0.6%,-5.2%,13.6,?,-30.2%,-28.9%,.,.,.,.,.,
COc1cccc(C(=O)Nc2ccc(Cl)c(C(F)(F)F)c2)c1,7.1%,12.5%,?,-15.2%,?,?,.,.,.,.,.,
CC1=C(C(=O)OCc2ccc3c(c2)OCO3)C(c2ccc(F)cc2)NC(=O)N1 (stereo not drawn),5.01µM*,4.47µM*,-5.7,1.3µM*,4.11µM*,4.11µM*,0.889µM*,4.45µM*,-0.6%,?,?,ELG1 FLuc counter=?;FLuc enzyme=-7.0%
NC(=O)c1ccc(N2CCN(S(=O)(=O)c3cccs3)CC2)c([N+](=O)[O-])c1,-11.6%,-4.7%,-5.1,2.31µM*,8.2µM*,3.66µM*,?,0.996µM*,-6.2%,0.791µM*,12.5µM*,
Cc1ccc(C(c2nc3ccccc3[nH]2)n2c(-c3ccccc3)nc3ccccc32)cc1 (stereo not drawn),?,-19.1%,-6.3,.,?,?,.,.,.,.,.,
CCCCC[C@H](O)CC[C@H]1[C@H](O)CC(=O)[C@@H]1CCCCCCC(=O)O,.,.,.,.,3.5%[4.12 µM],3.9%[4.12 µM],.,.,.,.,.,
CC(=O)NC(CC(=O)Nc1ccc(S(=O)(=O)Nc2nccs2)cc1)c1ccccc1 (stereo not drawn),-4.2%,-4.0%,-3.5,0.517µM*,0.2%,-23.0%,?,-5.8%,4.9%,10.6%,5.3%,ELG1 FLuc counter=6.4%;FLuc enzyme=1.6%
COc1ccc(C)cc1NC(=O)c1cc(S(=O)(=O)N2CCCCC2)c[nH]1,.,.,.,.,-20.5%,?,.,.,.,.,.,
Cc1c(Cl)cccc1NC(=O)C(C)n1nc(C)c2c(C)n(-c3ccccc3)nc2c1=O (stereo not drawn),.,.,.,.,-25.3%,-27.8%,.,.,.,.,.,
Cc1c(Cl)cccc1NC(=O)CCn1nc(C)c2c(C)n(-c3ccccc3)nc2c1=O,.,.,.,.,-13.0%,11.7%,.,.,.,.,.,
CCOC(=O)CCSc1nc(N2CCOCC2)c2c(c1C#N)CC(C)(C)OC2,16.3%,21.7%,23.1,1.03µM*,-14.2%,-25.9%,4.45µM*,8.7%,?,11.0%,0.7%,ELG1 FLuc counter=13.8%;FLuc enzyme=3.2%
Cc1cc2cc3c(cc2nc1SCC(=O)N1CCOCC1)OCO3,-18.1%,-1.3%,-1.6,1.0%,6.5%,-20.4%,.,.,.,.,-1.0%,ELG1 FLuc counter=31.9%;FLuc enzyme=-10.1%
N#Cc1ccc(-c2nc3ccc(Cl)cn3c2Cc2ccsc2)cc1,1.3%,-6.7%,-25.8,.,?,?,.,.,.,.,.,
COc1ccccc1NC(=O)CCN1C(=O)C2C3CCC(C3)C2C1=O (stereo not drawn),13.6%,-0.2%,2.4,-8.8%,4.2%,2.7%,.,.,.,.,.,
CCCCCCC[C@@H](C/C=C/CCC(=O)N(C)C/C(=C/Cl)C/C(=C\C(=O)N1CC(OC)=CC1=O)OC)OC,9.2µM*,5.8µM*,105.9,?,2.31µM*,1.84µM*,.,.,.,.,?,
O=C(/C=C/C#Cc1cccc(NS(=O)(=O)c2ccccc2)c1)NO,.,.,.,.,.,.,.,.,.,.,?,
Cc1nc2sc3c(NCc4ccco4)ncnc3c2c2c1COC(C)(C)C2,?,-13.3%,?,2.59µM*,?,23.1µM*,3.54µM*,22.3µM*,?,-11.2%,?,ELG1 FLuc counter=-6.7%;FLuc enzyme=-3.8%
COc1ccc(-n2nc(C(=O)NCC(=O)Nc3cc(OC)c(OC)c(OC)c3)c3ccccc3c2=O)cc1,-16.0%,-24.9%,22.2,3.26µM*,?,?,3.15µM*,12.6µM*,15.0%,-18.4%,?,ELG1 FLuc counter=69.7%;FLuc enzyme=4.6%
COc1ccc(CCNC(=S)NC(=O)c2cc(OC)c(OC)c(OC)c2)cc1OC,-15.1%,-5.9%,-0.8,1.83µM*,-15.8%,-13.1%,2.5µM*,0.5%,?,-1.1%,?,
Cc1cc(C)c(C)c(S(=O)(=O)N2CCN(CC(=O)Nc3ccc([N+](=O)[O-])cc3)CC2)c1C,6.0%,8.5%,-14.4,11.8%,-5.3%,-24.0%,.,.,.,.,.,
CCOc1ccccc1CNC(=O)C1CCN(S(=O)(=O)c2cccc3nonc23)CC1,.,.,.,.,-26.3%,-21.6%,.,.,.,.,.,
COc1ccc(-c2cc(C)no2)cc1S(=O)(=O)N1CCN(c2cccc(C)c2)C(C)C1 (stereo not drawn),?,?,-11.7,3.26µM*,16.4µM*,23.1µM*,12.5µM*,3.15µM*,-7.0%,3.97µM*,?,
Cc1cccc(NC(=O)C2(c3cccs3)CCOCC2)n1,-1.6%,-8.7%,10.0,9.8%,-1.7%,-18.8%,.,.,.,.,.,
Cc1cc(C)cc(NC(=O)CCc2nc3sc4c(c3c(=O)[nH]2)CCCC4)c1,-13.4%,-14.2%,-4.5,-11.5%,4.61µM*,10.3µM*,.,.,.,.,?,ELG1 FLuc counter=8.0%;FLuc enzyme=-4.3%
